The supplement of paper PMC10849652
The full data set covers some 7,900 targets. This sample favours those with a hit. About 0.6% of all pairs of compound and target were hits. Values without a mark were called inactive.

Assays:
Assay in all cases: log2 fold change, soluble protein after heating vs DMSO (PISA); higher = thermal stabilisation; K562 cells, 10 uM, 30 min; active = over 0.2 and 3.5 SD of the protein, either way, in both replicates (recomputed)
[1] = compound: CC[C@@H]1C(=O)N(C)c2cnc(Nc3ccc(C(=O)NC4CCN(C)CC4)cc3OC)nc2N1C1CCCC1
How it was run: (§1)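 K562 cells at 2×10^6 cells/mL were given 10 μM compound for 30 min. Aliquots then went through 3 min of heating across 48°C-58°C, were pooled, and were extracted in PBS with 0.5% NP-40 at 4°C, and the supernatant after 21,000xg for 90 min was quantified by TMTpro 16plex LC-MS/MS with channel sums equalised. Thermal stability relative to control samples, from duplicates, is given as log2 fold change.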

[2] = compound: CC[C@@H]1C(=O)N(C)c2cnc(Nc3ccc(C(=O)N[C@H]4CC[C@H](N5CCN(CC6CC6)CC5)CC4)cc3OC)nc2N1C(C)C [volasertib]
How it was run: as §1

[3] = compound: CC[C@H](C)N1C=C(C2=C(C=C(C=C21)C3=CN=C(C=C3)N4CCNCC4)C(=O)NCC5=C(C=C(NC5=O)C)C)C
How it was run: as §1

[4] = compound: CC[C@H](C)[C@@H](C(=O)N[C@@H]([C@@H](C)O)C(=O)N[C@@H](CC(C)C)C(=O)[C@]1(CO1)C)NC(=O)[C@H]([C@@H](C)CC)N(C)C(=O)C [epoxomicin]
How it was run: as §1

[5] = compound: CCn1c(C(=O)N(C2CC2)C2CC2)cc2c3c(ncn3C)c(Nc3cc(C)n(C)n3)nc21
How it was run: as §1

[6] = compound: CCn1cc(-c2ccnc3[nH]c(-c4cccc(CN(C)C)c4)cc23)c(-c2ccc(NC(=O)N(C)C)cc2)n1
How it was run: as §1

[7] = compound: CN(C)CC(=O)Nc1ccc2[nH]c(=O)c3ccccc3c2c1
How it was run: as §1

[8] = compound: CN(CCOC1=CC=C(C=C1)C[C@H]2C(=O)NC(=O)S2)C3=CC=CC=N3 (racemic) [rosiglitazone]
How it was run: as §1

[9] = compound: CN1C2=C(C3=C1C(=O)N(N=C3)CC4=CC(=CC=C4)N)SC(=C2)S(=O)C
How it was run: as §1

[10] = compound: CN1CCC(CNc2ccc3ncc(-c4cccc(OC(F)(F)F)c4)n3n2)CC1
How it was run: as §1

[11] = compound: CN1CCN(CCOc2cc(OC3CCOCC3)c3c(Nc4c(Cl)ccc5c4OCO5)ncnc3c2)CC1 [saracatinib]
How it was run: as §1

[12] = compound: CN1CCN(c2nc(C3=C(c4c[nH]c5ccccc45)C(=O)NC3=O)c3ccccc3n2)CC1 [sotrastaurin]
How it was run: as §1

[13] = compound: CN1CC[C@H](c2c(O)cc(O)c3c(=O)cc(-c4ccccc4Cl)oc23)[C@H](O)C1 [alvocidib]
How it was run: as §1

[14] = compound: CN1CCc2c(c3ccccc3n2Cc2ccc(C(=O)NO)cc2)C1 [Tubastatin A]
How it was run: as §1

[15] = compound: CNC(=O)C1=CC=CC=C1NC2=NC(=NC=C2Cl)NC3=C(C=C(C=C3)N4CCOCC4)OC
How it was run: as §1

[16] = compound: CNC(=O)c1ccc(Nc2ncc(C(F)(F)F)c(NCc3nccnc3N(C)S(C)(=O)=O)n2)cc1 [defactinib]
How it was run: as §1

[17] = compound: CNCc1ccc(-c2[nH]c3cc(F)cc4c3c2CCNC4=O)cc1 [rucaparib]
How it was run: as §1

[18] = compound: CNc1nc(-c2ccc3c(N)n[nH]c3c2)cc(N2C[C@@H](C(=O)NC3CCCCC3)CC[C@H]2C)n1
How it was run: as §1

[19] = compound: COC(=O)N[C@@H](C)CNc1nccc(-c2cn(C(C)C)nc2-c2cc(Cl)cc(NS(C)(=O)=O)c2F)n1 [encorafenib]
How it was run: as §1

[20] = compound: COC(=O)[C@H](CCSC)NC(=O)C1=C(C=C(C=C1)NC[C@H](CS)N)C2=CC=CC=C2
How it was run: as §1

UniProt P46019, sequence (P46019 whole entry, looked up): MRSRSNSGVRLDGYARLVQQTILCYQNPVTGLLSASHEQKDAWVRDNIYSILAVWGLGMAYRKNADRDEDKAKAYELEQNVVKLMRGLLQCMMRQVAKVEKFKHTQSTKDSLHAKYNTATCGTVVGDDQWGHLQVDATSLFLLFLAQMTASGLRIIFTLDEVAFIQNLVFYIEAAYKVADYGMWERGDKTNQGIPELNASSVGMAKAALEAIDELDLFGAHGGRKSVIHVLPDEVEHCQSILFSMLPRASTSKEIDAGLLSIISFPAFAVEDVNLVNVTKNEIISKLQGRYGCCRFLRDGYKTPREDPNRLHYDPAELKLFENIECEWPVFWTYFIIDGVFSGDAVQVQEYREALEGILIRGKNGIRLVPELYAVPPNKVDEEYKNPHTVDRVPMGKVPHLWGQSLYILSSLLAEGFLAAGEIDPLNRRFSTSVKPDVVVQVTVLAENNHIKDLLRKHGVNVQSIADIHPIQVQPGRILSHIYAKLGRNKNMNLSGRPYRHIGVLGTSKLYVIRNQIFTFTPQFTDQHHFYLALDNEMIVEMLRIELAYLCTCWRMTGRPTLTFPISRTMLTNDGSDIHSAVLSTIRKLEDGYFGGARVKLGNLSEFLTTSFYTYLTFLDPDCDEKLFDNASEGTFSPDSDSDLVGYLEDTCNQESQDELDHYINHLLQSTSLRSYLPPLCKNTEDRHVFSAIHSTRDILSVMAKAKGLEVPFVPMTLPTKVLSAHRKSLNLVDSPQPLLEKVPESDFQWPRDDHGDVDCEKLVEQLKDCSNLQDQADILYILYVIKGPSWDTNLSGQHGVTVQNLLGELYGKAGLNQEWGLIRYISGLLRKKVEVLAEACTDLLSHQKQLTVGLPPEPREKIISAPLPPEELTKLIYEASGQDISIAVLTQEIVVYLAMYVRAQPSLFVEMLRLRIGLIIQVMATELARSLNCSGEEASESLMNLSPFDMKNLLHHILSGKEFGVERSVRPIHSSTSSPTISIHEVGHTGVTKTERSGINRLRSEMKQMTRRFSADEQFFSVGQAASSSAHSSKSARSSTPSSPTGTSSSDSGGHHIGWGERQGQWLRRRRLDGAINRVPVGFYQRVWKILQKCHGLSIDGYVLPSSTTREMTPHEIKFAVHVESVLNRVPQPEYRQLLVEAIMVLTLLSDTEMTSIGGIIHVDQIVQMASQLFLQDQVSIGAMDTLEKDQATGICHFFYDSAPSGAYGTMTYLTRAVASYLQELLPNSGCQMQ
UniProt Q8TAP8, sequence (Q8TAP8 whole entry, looked up): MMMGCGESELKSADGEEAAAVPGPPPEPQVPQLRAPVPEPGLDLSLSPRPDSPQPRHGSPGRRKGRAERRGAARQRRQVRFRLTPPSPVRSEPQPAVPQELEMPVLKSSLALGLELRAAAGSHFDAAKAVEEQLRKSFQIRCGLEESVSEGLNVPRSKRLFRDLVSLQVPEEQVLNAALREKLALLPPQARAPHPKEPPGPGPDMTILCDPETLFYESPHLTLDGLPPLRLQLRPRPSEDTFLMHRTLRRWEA
UniProt P29590, sequence (P29590 whole entry, looked up): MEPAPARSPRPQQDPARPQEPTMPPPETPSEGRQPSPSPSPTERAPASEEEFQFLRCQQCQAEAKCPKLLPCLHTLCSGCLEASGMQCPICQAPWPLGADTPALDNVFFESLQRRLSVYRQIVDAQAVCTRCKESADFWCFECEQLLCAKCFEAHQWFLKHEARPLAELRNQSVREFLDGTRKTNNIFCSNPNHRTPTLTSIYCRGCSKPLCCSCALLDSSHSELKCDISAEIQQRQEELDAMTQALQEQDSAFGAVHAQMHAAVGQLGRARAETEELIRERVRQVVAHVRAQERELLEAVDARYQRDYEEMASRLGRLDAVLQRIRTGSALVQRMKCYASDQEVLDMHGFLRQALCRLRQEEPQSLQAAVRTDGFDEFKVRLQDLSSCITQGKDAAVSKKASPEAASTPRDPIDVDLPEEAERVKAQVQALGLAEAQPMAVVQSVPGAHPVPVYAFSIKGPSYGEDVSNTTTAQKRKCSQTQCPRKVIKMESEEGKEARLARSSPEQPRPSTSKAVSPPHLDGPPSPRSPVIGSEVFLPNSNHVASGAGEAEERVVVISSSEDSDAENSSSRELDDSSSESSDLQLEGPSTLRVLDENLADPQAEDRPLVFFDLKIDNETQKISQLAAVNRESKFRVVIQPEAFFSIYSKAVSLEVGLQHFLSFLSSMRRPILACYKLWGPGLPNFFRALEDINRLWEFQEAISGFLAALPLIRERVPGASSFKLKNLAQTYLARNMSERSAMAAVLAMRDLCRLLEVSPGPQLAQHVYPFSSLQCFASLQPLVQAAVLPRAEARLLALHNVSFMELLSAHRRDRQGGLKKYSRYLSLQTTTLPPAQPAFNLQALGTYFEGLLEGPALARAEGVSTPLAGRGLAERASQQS
UniProt Q6WKZ4, sequence (Q6WKZ4 whole entry, looked up): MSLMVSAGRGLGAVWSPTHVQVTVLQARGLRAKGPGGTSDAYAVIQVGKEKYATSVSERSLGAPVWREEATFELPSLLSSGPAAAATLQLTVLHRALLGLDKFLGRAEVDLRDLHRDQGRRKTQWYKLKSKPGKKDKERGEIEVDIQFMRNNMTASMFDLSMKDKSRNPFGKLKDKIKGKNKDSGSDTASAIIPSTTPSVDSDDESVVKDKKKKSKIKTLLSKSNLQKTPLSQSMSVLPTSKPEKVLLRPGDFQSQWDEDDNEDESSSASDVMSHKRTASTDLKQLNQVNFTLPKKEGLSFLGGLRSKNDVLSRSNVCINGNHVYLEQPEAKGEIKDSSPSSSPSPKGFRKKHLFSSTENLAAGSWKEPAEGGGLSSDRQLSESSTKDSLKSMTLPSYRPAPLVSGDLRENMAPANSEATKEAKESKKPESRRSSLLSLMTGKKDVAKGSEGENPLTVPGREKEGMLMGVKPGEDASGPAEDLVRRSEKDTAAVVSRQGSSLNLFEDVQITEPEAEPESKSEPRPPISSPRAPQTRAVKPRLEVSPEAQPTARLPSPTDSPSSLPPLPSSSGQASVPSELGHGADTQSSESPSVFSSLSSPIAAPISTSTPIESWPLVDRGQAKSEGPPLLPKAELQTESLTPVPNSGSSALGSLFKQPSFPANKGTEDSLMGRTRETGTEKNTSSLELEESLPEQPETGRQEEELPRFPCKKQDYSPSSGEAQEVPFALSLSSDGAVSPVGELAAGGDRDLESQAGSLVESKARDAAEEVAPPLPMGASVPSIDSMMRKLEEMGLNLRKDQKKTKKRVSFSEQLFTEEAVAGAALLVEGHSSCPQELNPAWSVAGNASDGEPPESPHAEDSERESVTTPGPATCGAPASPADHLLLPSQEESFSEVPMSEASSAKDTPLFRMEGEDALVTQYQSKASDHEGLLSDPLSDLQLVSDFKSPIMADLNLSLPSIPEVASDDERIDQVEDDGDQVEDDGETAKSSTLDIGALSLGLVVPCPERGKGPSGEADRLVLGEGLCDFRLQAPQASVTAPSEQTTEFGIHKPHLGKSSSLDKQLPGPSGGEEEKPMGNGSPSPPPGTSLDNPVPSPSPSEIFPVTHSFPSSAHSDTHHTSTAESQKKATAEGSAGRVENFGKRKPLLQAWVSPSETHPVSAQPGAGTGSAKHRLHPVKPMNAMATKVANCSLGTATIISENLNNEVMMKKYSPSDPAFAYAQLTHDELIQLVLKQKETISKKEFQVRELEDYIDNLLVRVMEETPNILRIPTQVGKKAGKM
UniProt Q13523, sequence (Q13523 whole entry, looked up): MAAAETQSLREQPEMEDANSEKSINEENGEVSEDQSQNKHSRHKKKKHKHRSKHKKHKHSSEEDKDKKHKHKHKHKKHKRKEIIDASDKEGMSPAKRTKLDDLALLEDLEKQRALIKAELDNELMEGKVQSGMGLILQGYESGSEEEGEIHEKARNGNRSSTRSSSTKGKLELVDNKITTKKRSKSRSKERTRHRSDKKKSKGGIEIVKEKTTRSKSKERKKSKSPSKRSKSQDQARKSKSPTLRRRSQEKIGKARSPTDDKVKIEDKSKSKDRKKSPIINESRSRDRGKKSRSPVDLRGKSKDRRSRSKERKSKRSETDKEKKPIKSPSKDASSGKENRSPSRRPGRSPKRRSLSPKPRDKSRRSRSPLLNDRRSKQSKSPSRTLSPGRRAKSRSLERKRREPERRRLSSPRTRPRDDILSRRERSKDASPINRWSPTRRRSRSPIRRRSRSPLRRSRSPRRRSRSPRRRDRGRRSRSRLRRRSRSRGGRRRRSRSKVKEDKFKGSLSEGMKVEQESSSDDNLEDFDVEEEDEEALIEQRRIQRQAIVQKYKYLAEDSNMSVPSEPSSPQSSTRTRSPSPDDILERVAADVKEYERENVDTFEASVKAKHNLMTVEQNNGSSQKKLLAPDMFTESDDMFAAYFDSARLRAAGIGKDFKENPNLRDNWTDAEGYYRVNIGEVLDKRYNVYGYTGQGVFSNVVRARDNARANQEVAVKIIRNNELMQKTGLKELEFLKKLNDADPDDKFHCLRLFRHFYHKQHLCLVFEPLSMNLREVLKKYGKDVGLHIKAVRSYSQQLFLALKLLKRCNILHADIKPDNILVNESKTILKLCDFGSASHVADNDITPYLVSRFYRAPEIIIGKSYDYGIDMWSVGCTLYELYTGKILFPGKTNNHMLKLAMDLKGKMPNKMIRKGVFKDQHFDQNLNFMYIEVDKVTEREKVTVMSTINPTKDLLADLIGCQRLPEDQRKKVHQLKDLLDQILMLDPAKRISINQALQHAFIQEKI
UniProt P35998, sequence (P35998 whole entry, looked up): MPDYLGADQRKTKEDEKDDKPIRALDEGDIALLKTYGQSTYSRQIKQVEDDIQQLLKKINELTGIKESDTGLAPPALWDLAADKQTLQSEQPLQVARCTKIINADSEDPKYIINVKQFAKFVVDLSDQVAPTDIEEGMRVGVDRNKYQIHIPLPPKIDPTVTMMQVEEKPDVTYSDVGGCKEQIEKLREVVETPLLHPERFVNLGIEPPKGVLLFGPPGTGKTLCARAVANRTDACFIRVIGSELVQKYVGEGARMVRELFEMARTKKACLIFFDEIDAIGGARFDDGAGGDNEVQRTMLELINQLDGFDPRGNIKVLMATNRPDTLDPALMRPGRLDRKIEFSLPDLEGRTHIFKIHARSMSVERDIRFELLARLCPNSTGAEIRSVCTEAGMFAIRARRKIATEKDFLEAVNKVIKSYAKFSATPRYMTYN

Row | Target | log2 fold change [1] | log2 fold change [2] | log2 fold change [3] | log2 fold change [4] | log2 fold change [5] | log2 fold change [6] | log2 fold change [7] | log2 fold change [8] | log2 fold change [9] | log2 fold change [10] | log2 fold change [11] | log2 fold change [12] | log2 fold change [13] | log2 fold change [14] | log2 fold change [15] | log2 fold change [16] | log2 fold change [17] | log2 fold change [18] | log2 fold change [19] | log2 fold change [20]
1 | PHKA2 (UniProt P46019) | -0.049 | -0.094 | -0.174 | 0.071 | -0.047 | -0.029 | 0.01 | 0.026 | -0.002 | -0.35 (active) | 0.032 | -0.085 | -0.088 | -0.021 | 0.135 | 0.012 | -0.063 | -0.009 | -0.022 | -0.03
2 | PTPA (UniProt A6PVN8) | 0.051 | -0.041 | -0.03 | 0.053 | 0.099 | 0.047 | 0.016 | -0.105 | 0.069 | 0.011 | 0.21 | 0.003 | 0.034 | 0.131 | -0.133 | -0.045 | 0.072 | -0.008 | 0.077 | 0.039
3 | PTGFRN (UniProt Q9P2B2) | 0.032 | 0.008 | 0 | 0.014 | 0.022 | -0.049 | -0.01 | 0.025 | -0.104 | 0.181 | 0.029 | 0.082 | -0.029 | 0 | -0.092 | -0.049 | -0.024 | 0.056 | -0.004 | 0.053
4 | RAB11FIP1 (UniProt Q6WKZ4) | -0.07 | -0.105 | 0.023 | 0.122 | 0.015 | -0.063 | 0.021 | 0.018 | -0.017 | -0.373 (active) | 0.021 | -0.094 | -0.028 | 0.005 | 0.045 | -0.16 | -0.012 | -0.043 | 0.052 | -0.019
5 | PRPF4B (UniProt Q13523) | 0.025 | -0.17 | 0.027 | -0.174 | -0.005 | 0.104 | -0.049 | 0.011 | 0.081 | 0.019 | -0.064 | -0.047 | -0.052 | 0.085 | -0.209 | -0.32 | 0.022 | -0.146 | 0.02 | 0.046
6 | PTRH2 (UniProt Q9Y3E5) | -0.004 | -0.09 | 0.013 | -0.018 | -0.003 | -0.067 | 0.057 | 0.001 | -0.042 | 0.018 | -0.008 | 0.027 | -0.09 | -0.052 | 0.148 | -0.009 | -0.002 | -0.051 | 0.017 | 0
7 | PIP4K2B (UniProt P78356) | 0.573 (active) | 0.776 (active) | -0.089 | 0.015 | -0.036 | -0.054 | 0.029 | 0.005 | 0.172 | 0.231 | -0.021 | -0.088 | 0.204 | 0.022 | 0.179 | 0.176 | -0.035 | -0.083 | 0.049 | -0.108
8 | PUM1 isoform 3 (UniProt Q14671) | -0.075 | -0.302 (active) | 0.036 | 0.023 | -0.007 | -0.018 | 0.015 | 0.033 | 0.044 | -0.123 | -0.01 | -0.023 | -0.059 | 0.004 | -0.019 | -0.078 | 0.082 | -0.039 | -0.01 | 0.001
9 | PSMC2 (UniProt P35998) | 0.042 | 0.169 | -0.019 | -0.324 (active) | 0.012 | 0.024 | -0.018 | -0.044 | 0.023 | 0.039 | -0.024 | -0.03 | 0.046 | -0.01 | -0.014 | 0.061 | 0.033 | 0.035 | 0.018 | 0.001
10 | PML (UniProt P29590) | -0.051 | -0.136 | 0.027 | -0.021 | -0.001 | -0.024 | -0.049 | 0.026 | 0.015 | -0.045 | -0.001 | -0.038 | -0.005 | -0.051 | 0.024 | -0.053 | -0.008 | -0.031 | 0.005 | 0
11 | PDS5A (UniProt Q29RF7) | -0.213 | -0.447 | 0.137 | 0.29 | -0.086 | 0.012 | -0.107 | 0.246 | 0.042 | -0.203 | -0.094 | -0.62 (active) | -0.122 | -0.235 | 0.051 | -0.045 | -0.025 | 0.053 | 0.028 | 0.006
12 | PUF60 (UniProt Q9UHX1) | -0.078 | -0.304 (active) | 0.033 | 0.028 | -0.045 | -0.032 | 0.007 | 0.022 | -0.031 | 0.051 | 0 | -0.035 | -0.138 | 0.048 | -0.197 | -0.173 | -0.003 | -0.007 | 0.049 | -0.012
13 | POMK (UniProt Q9H5K3) | -0.079 | -0.093 | 0.014 | -0.05 | 0.054 | 0.054 | -0.007 | 0.012 | 0.023 | -0.082 | -0.047 | 0.007 | -0.083 | 0.021 | 0.022 | 0.024 | 0.168 | -0.052 | 0.089 | -0.056
14 | PTPA (UniProt Q15257) | -0.007 | 0.004 | -0.012 | 0.051 | -0.017 | -0.06 | -0.002 | 0.008 | -0.072 | -0.009 | 0.009 | 0.068 | -0.06 | -0.029 | -0.036 | -0.033 | -0.045 | -0.012 | 0.012 | 0.003
15 | PPP1R35 (UniProt Q8TAP8) | 0.062 | 0.101 | -0.062 | 0.062 | 0.009 | 0.007 | -0.004 | 0.035 | 0.027 | -0.032 | 0.034 | -0.011 | -0.03 | 0.035 | -0.029 | -0.007 | 0.019 | -0.109 | 0.072 | 0.052
16 | PDE2A (UniProt O00408) | -0.031 | -0.107 | 0.016 | -0.087 | 0.061 | -0.082 | 0.027 | -0.004 | 0 | -0.091 | -0.011 | -0.005 | -0.003 | 0.208 | 0.01 | -0.094 | -0.051 | -0.065 | -0.064 | -0.042
